# Test results reported in PubChem BioAssay (EPA / NIEHS).
# Several values for one entry are separate records, joined by “and”; a condition that tells them apart may be missing. Equal values may be shown once. Activity calls are given as the source filed them. The calls were made as follows: active = hit-call score of the fitted dose curve at least 0.9, where 1 is the maximum; inactive = score below 0.9.
# Assay: BSK_LPS_SRB: Viability Assessment in the BioMAP Diversity Plus: LPS Assay (AID 2283079);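 also: total protein by sulforhodamine B absorbance as a cytotoxicity measure; measured one day after compound addition; fitted in both directions against DMSO so loss or gain of signal counts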
# Details: primary human HUVEC with PBMC
# In short: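 Readout is SRB absorbance at 560 nm (0.1% stain, TCA-fixed parallel cultures) as a total-protein cytotoxicity measure. Cells: primary human umbilical vein endothelium plus peripheral blood mononuclear cells, 24 h after chemical exposure; DMSO served as baseline.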
Compound,outcome,AC50
CCOC(=O)C(C)Oc1ccc(Oc2cnc3cc(Cl)ccc3n2)cc1 (stereo not given),inactive,
C#C[C@]1(O)CC[C@H]2[C@@H]3CCC4=CC(=O)CC[C@@H]4[C@H]3CC[C@@]21CC,inactive,
CC(C)(c1ccc(O)cc1)c1ccc(O)cc1,inactive,
COC(=O)c1ccccc1S(=O)(=O)NC(=O)Nc1nc(OC(F)F)cc(OC(F)F)n1,inactive,
S=C(S)NCCNC(=S)S.[Mn+2].[S-]C([S-])=NCCN=C([S-])[S-].[Zn+2],inactive,
CCC(O)=C1C(=O)CC(C(=O)O)CC1=O (stereo not given),inactive,
CCCCCOC(=O)COc1cc(N2C(=O)C3=C(CCCC3)C2=O)c(F)cc1Cl,inactive,
CCOC(=O)c1ccc(O)cc1,inactive,
CCCCC(CC)COC(=O)c1ccccc1C(=O)O (stereo not given),inactive,
CCOC(=O)NCCOc1ccc(Oc2ccccc2)cc1,,14.2 µM (active)
CCC(C)OC(=O)N1CCCCC1CCO (stereo not given),inactive,
CCNc1nc(N)nc(Cl)n1,inactive,
COC(=O)c1ccccc1C(=O)O,inactive,
COC(=O)c1cccc(C)c1S(=O)(=O)NC(=O)Nc1nc(OCC(F)(F)F)nc(N(C)C)n1,inactive,
O=C(O)C1(C(=O)Nc2ccc(Cl)cc2Cl)CC1,inactive,
Oc1ccc(C(c2ccc(O)cc2)C(Cl)(Cl)Cl)cc1,,17 µM (active)
N[C@@H](Cc1cc(I)c(Oc2ccc(O)c(I)c2)c(I)c1)C(=O)O,inactive,
COc1c(Cl)ccc(Cl)c1C(=O)O,inactive,
CC(C)CCCCCCc1ccc(O)cc1,,13.8 µM (active)
N#CSCSc1nc2ccccc2s1,,8.07 µM (active) and 9.64 µM (active)
CCN(Cc1c(F)cccc1Cl)c1c([N+](=O)[O-])cc(C(F)(F)F)cc1[N+](=O)[O-],,14.1 µM (active)
O=C(O)c1ccccc1,inactive,
Cc1nn(C)c(Oc2ccccc2)c1C=NOCc1ccc(C(=O)OC(C)(C)C)cc1,,12.6 µM (active)
C[C@]12C[C@H](O)[C@H]3[C@@H](CCC4=CC(=O)CC[C@@]43C)[C@@H]1CC[C@@H]2C(=O)CO,inactive,
CC(=O)[C@H]1CC[C@H]2[C@@H]3CCC4=CC(=O)CC[C@]4(C)[C@H]3CC[C@]12C,,8 µM (active)
CCCCC(CC)CN1C(=O)C2C3C=CC(C3)C2C1=O (stereo not given),,3.97 µM (active)
O=C(c1ccccc1)C1CCCCC1,inactive,
CCCN(CCC)C(=O)SCC,inactive,
CCCOC(=O)c1ccc(C(=O)OCCC)nc1,inactive,
CCCOC(=O)NCCCN(C)C,inactive,
